# Measurements: PubChem BioAssay (NCI)
# About 79,000 compounds went through this panel and 15% of them were active in at least one assay; those are over-represented in the sample as a whole. Values without a mark were called inactive. Activity calls are given as the source filed them. No stated cut-off is given here; in the data, active means growth inhibition above about 70%; inactive means the rest.
# Key:
# [1] = NCI Yeast Anticancer Drug Screen. Data for the rad52 strain (AID 147);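 further: 0% = growth of vehicle-treated control cultures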; conditions: S. cerevisiae rad52 mutant growth inhibition, stronger effect = higher value
# In short: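 Screen used a yeast mutant impaired in DNA repair. After compound exposure, growth was measured. Values reflect inhibition compared with vehicle-treated cells.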
# [2] = NCI Yeast Anticancer Drug Screen. Data for the wt1 strain (AID 149);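 further: 0% = growth of vehicle-treated wt1 cultures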; conditions: S. cerevisiae wt1 strain (SPY 50644) growth inhibition, stronger effect = higher value
# In short: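 Measured: growth of wt1 yeast under compound versus vehicle treatment, reported as inhibition.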
# [3] = NCI Yeast Anticancer Drug Screen. Data for the rad50EPP+ strain (AID 151);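 further: 0% = growth of vehicle-treated control cultures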; conditions: S. cerevisiae rad50 mutant strain, stronger effect = higher value
# In short: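 Exposing the rad50EPP+ strain to each compound, growth was compared with vehicle-only cultures to give inhibition.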
# [4] = NCI Yeast Anticancer Drug Screen. Data for the mgt1 strain (AID 153); conditions: S. cerevisiae mgt1 mutant growth inhibition, stronger effect = higher value
# In short: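 Genetically defined yeast (mgt1) treated with compound; inhibition of growth expressed against vehicle-treated controls.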
# [5] = NCI Yeast Anticancer Drug Screen. Data for the rad50 strain (AID 155);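 further: 0% = growth of vehicle-only cultures of the same strain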; conditions: S. cerevisiae rad50 strain growth inhibition, stronger effect = higher value
# In short: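 Growth of the mutant yeast was measured after compound exposure and referenced to vehicle-treated cultures.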
# [6] = NCI Yeast Anticancer Drug Screen. Data for the mec2-1 strain (AID 157); conditions: S. cerevisiae mec2-1 strain, stronger effect = higher value
# In short: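 Readout is yeast growth inhibition, normalised to vehicle-treated controls, in the mec2-1 strain exposed to compound.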
# [7] = NCI Yeast Anticancer Drug Screen. Data for the rad14 strain (AID 159);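 further: 0% = growth of vehicle-treated control cultures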; conditions: S. cerevisiae rad14 strain growth inhibition, stronger effect = higher value
# In short: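 Here, inhibition of yeast growth was measured after compound exposure, using a strain with a genetic defect in DNA damage repair and vehicle-treated cultures as the reference.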
# [8] = NCI Yeast Anticancer Drug Screen. Data for the sgs1 mgt1 strain (AID 161);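 further: 0% = growth of cultures given vehicle only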; conditions: S. cerevisiae sgs1 mgt1 strain, stronger effect = higher value
# In short: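 Compounds are added to genetically altered yeast, and growth is compared with cultures given vehicle alone to give percent inhibition.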
# [9] = NCI Yeast Anticancer Drug Screen. Data for the CLN2oe strain (AID 163);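 further: 0% = growth of vehicle-only control cultures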; conditions: S. cerevisiae CLN2oe strain, stronger effect = higher value
# In short: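 Values reflect how much compound exposure reduced yeast growth, referenced to vehicle-exposed cells. Assay organism is a strain with a defined genetic change affecting cell-cycle control.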
# [10] = NCI Yeast Anticancer Drug Screen. Data for the cln2 rad14 strain (AID 165);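 further: 0% = growth equal to vehicle treated cultures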; conditions: S. cerevisiae cln2 rad14 strain, stronger effect = higher value
# In short: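 Relative to vehicle controls, growth inhibition of compound-treated cln2 rad14 yeast was recorded.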
# [11] = NCI Yeast Anticancer Drug Screen. Data for the bub3 strain (AID 167); conditions: S. cerevisiae bub3 mutant strain, stronger effect = higher value
# In short: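 Whole-cell yeast assay. The mutant strain was incubated with compounds, and growth inhibition was determined by comparison with vehicle-treated cells.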
# [12] = NCI Yeast Anticancer Drug Screen. Data for the wt2 strain (AID 169);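 further: 0% = growth of vehicle-treated yeast cultures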; conditions: S. cerevisiae wt2 strain growth inhibition, stronger effect = higher value
# In short: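 Values express reduction in yeast growth under compound treatment, referenced to vehicle-treated cells.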
# [13] = NCI Yeast Anticancer Drug Screen. Data for the mlh1 strain (AID 171);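 further: 0% = growth of vehicle-treated control cultures of the same strain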; conditions: S. cerevisiae mlh1 strain growth inhibition, stronger effect = higher value
# In short: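 Steps: expose the defined-mutant yeast strain to compound; expose a parallel culture to vehicle; measure growth; express compound effect as inhibition relative to the vehicle culture.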
# [14] = NCI Yeast Anticancer Drug Screen. Data for the sgs1 strain (AID 173);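 further: 0% = growth of vehicle-only control cultures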; conditions: S. cerevisiae sgs1 mutant, stronger effect = higher value
# In short: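 Treat defined-mutant yeast with compound; measure growth; calculate inhibition relative to vehicle-treated cells.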
# [15] = NCI Yeast Anticancer Drug Screen. Data for the mlh1 rad18 strain (AID 175); conditions: S. cerevisiae mlh1 rad18 strain growth inhibition, stronger effect = higher value
# In short: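 Test agents were incubated with a yeast strain of defined genotype (DNA damage repair defect). Inhibition of growth was derived by comparison with vehicle-exposed cultures.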
# [16] = at 5.0 µM (retest, dose inferred, filed as 0.5)
# [17] = at 50.0 µM (retest, dose inferred, filed as 5.0)
smiles,measurement,setting,value
O=C1C(=O)c2ccccc2C=C1[N+](=O)[O-],growth inhibition,[1]; at 1.2 µM,3%
same,growth inhibition,[1]; at 3.7 µM,11%
same,growth inhibition,[1]; at 11.0 µM,26%
same,growth inhibition,[1]; at 33.0 µM,70% (active)
same,growth inhibition,[1]; at 100.0 µM,91% (active)
same,growth inhibition,[2]; at 1.2 µM,3%
same,growth inhibition,[2]; at 3.7 µM,5%
same,growth inhibition,[2]; at 11.0 µM,9%
same,growth inhibition,[2]; at 33.0 µM,15%
same,growth inhibition,[2]; at 100.0 µM,26%
same,growth inhibition,[3]; at 1.2 µM,-1%
same,growth inhibition,[3]; at 3.7 µM,-1%
same,growth inhibition,[3]; at 11.0 µM,5%
same,growth inhibition,[3]; at 33.0 µM,15%
same,growth inhibition,[3]; at 100.0 µM,29%
same,growth inhibition,[4]; at 1.2 µM,2%
same,growth inhibition,[4]; at 3.7 µM,10%
same,growth inhibition,[4]; at 11.0 µM,9%
same,growth inhibition,[4]; at 33.0 µM,15%
same,growth inhibition,[4]; at 100.0 µM,58%
same,growth inhibition,[5]; at 1.2 µM,0%
same,growth inhibition,[5]; at 3.7 µM,9%
same,growth inhibition,[5]; [16],-12%
same,growth inhibition,[5]; at 11.0 µM,12%
same,growth inhibition,[5]; at 33.0 µM,36%
same,growth inhibition,[5]; [17],30%
same,growth inhibition,[5]; at 50.0 µM,50.5%
same,growth inhibition,[5]; at 100.0 µM,82% (active)
same,growth inhibition,[6]; at 1.2 µM,2%
same,growth inhibition,[6]; at 3.7 µM,5%
same,growth inhibition,[6]; [16],8%
same,growth inhibition,[6]; at 11.0 µM,13%
same,growth inhibition,[6]; at 33.0 µM,18%
same,growth inhibition,[6]; [17],13%
same,growth inhibition,[6]; at 50.0 µM,29.4%
same,growth inhibition,[6]; at 100.0 µM,35%
same,growth inhibition,[7]; at 1.2 µM,2%
same,growth inhibition,[7]; at 3.7 µM,17%
same,growth inhibition,[7]; at 11.0 µM,15%
same,growth inhibition,[7]; at 33.0 µM,37%
same,growth inhibition,[7]; at 100.0 µM,86% (active)
same,growth inhibition,[8]; [16],14%
same,growth inhibition,[8]; [17],77% (active)
same,growth inhibition,[8]; at 50.0 µM,73.7% (active)
same,growth inhibition,[9]; at 1.2 µM,2%
same,growth inhibition,[9]; at 3.7 µM,3%
same,growth inhibition,[9]; at 11.0 µM,9%
same,growth inhibition,[9]; at 33.0 µM,17%
same,growth inhibition,[9]; at 100.0 µM,23%
same,growth inhibition,[10]; [16],-13%
same,growth inhibition,[10]; [17],14%
same,growth inhibition,[10]; at 50.0 µM,16.8%
same,growth inhibition,[11]; at 1.2 µM,0%
same,growth inhibition,[11]; at 3.7 µM,3%
same,growth inhibition,[11]; [16],-14%
same,growth inhibition,[11]; at 11.0 µM,1%
same,growth inhibition,[11]; at 33.0 µM,4%
same,growth inhibition,[11]; [17],8%
same,growth inhibition,[11]; at 50.0 µM,8.85%
same,growth inhibition,[11]; at 100.0 µM,49%
same,growth inhibition,[12]; at 1.2 µM,2%
same,growth inhibition,[12]; at 3.7 µM,6%
same,growth inhibition,[12]; at 11.0 µM,11%
same,growth inhibition,[12]; at 33.0 µM,28%
same,growth inhibition,[12]; at 100.0 µM,75% (active)
same,growth inhibition,[13]; at 1.2 µM,1%
same,growth inhibition,[13]; at 3.7 µM,1%
same,growth inhibition,[13]; at 11.0 µM,3%
same,growth inhibition,[13]; at 33.0 µM,22%
same,growth inhibition,[13]; at 100.0 µM,83% (active)
same,growth inhibition,[14]; at 1.2 µM,4%
same,growth inhibition,[14]; at 3.7 µM,11%
same,growth inhibition,[14]; at 11.0 µM,30%
same,growth inhibition,[14]; at 33.0 µM,65%
same,growth inhibition,[14]; at 100.0 µM,92% (active)
same,growth inhibition,[15]; [16],0%
same,growth inhibition,[15]; [17],64%
same,growth inhibition,[15]; at 50.0 µM,68.8%
c1ccc2c(c1)NC(NC1Nc3ccccc3N1)N2,growth inhibition,[1]; at 1.2 µM,0%
same,growth inhibition,[1]; at 3.7 µM,4%
same,growth inhibition,[1]; at 11.0 µM,6%
same,growth inhibition,[1]; at 33.0 µM,19%
same,growth inhibition,[1]; at 100.0 µM,31%
same,growth inhibition,[2]; at 1.2 µM,0%
same,growth inhibition,[2]; at 3.7 µM,5%
same,growth inhibition,[2]; at 11.0 µM,4%
same,growth inhibition,[2]; at 33.0 µM,9%
same,growth inhibition,[2]; at 100.0 µM,19%
same,growth inhibition,[3]; at 1.2 µM,9%
same,growth inhibition,[3]; at 3.7 µM,23%
same,growth inhibition,[3]; at 11.0 µM,34%
same,growth inhibition,[3]; at 33.0 µM,38%
same,growth inhibition,[3]; at 100.0 µM,48%
same,growth inhibition,[4]; at 1.2 µM,-4%
same,growth inhibition,[4]; at 3.7 µM,-7%
same,growth inhibition,[4]; at 11.0 µM,-4%
same,growth inhibition,[4]; at 33.0 µM,0%
same,growth inhibition,[4]; at 100.0 µM,10%
same,growth inhibition,[5]; at 1.2 µM,1%
same,growth inhibition,[5]; at 3.7 µM,5%
same,growth inhibition,[5]; [16],9%
same,growth inhibition,[5]; at 11.0 µM,8%
same,growth inhibition,[5]; at 33.0 µM,23%
same,growth inhibition,[5]; [17],67%
same,growth inhibition,[5]; at 50.0 µM,41.5%
same,growth inhibition,[5]; at 100.0 µM,40%
same,growth inhibition,[6]; at 1.2 µM,5%
same,growth inhibition,[6]; at 3.7 µM,7%
same,growth inhibition,[6]; [16],-3%
same,growth inhibition,[6]; at 11.0 µM,10%
same,growth inhibition,[6]; at 33.0 µM,16%
same,growth inhibition,[6]; [17],16%
same,growth inhibition,[6]; at 50.0 µM,9.05%
same,growth inhibition,[6]; at 100.0 µM,20%
same,growth inhibition,[7]; at 1.2 µM,-4%
same,growth inhibition,[7]; at 3.7 µM,-1%
same,growth inhibition,[7]; at 11.0 µM,3%
same,growth inhibition,[7]; at 33.0 µM,12%
same,growth inhibition,[7]; at 100.0 µM,26%
same,growth inhibition,[8]; [16],-4%
same,growth inhibition,[8]; [17],66%
same,growth inhibition,[8]; at 50.0 µM,15.7%
same,growth inhibition,[9]; at 1.2 µM,-6%
same,growth inhibition,[9]; at 3.7 µM,-17%
same,growth inhibition,[9]; at 11.0 µM,-9%
same,growth inhibition,[9]; at 33.0 µM,-7%
same,growth inhibition,[9]; at 100.0 µM,8%
same,growth inhibition,[10]; [16],13%
same,growth inhibition,[10]; [17],32%
same,growth inhibition,[10]; at 50.0 µM,-21.1%
same,growth inhibition,[11]; at 1.2 µM,-2%
same,growth inhibition,[11]; at 3.7 µM,-4%
same,growth inhibition,[11]; [16],19%
same,growth inhibition,[11]; at 11.0 µM,-2%
same,growth inhibition,[11]; at 33.0 µM,-2%
same,growth inhibition,[11]; [17],70% (active)
same,growth inhibition,[11]; at 50.0 µM,10.8%
same,growth inhibition,[11]; at 100.0 µM,-10%
same,growth inhibition,[12]; at 1.2 µM,0%
same,growth inhibition,[12]; at 3.7 µM,0%
same,growth inhibition,[12]; at 11.0 µM,0%
same,growth inhibition,[12]; at 33.0 µM,8%
same,growth inhibition,[12]; at 100.0 µM,19%
same,growth inhibition,[13]; at 1.2 µM,3%
same,growth inhibition,[13]; at 3.7 µM,1%
same,growth inhibition,[13]; at 11.0 µM,4%
same,growth inhibition,[13]; at 33.0 µM,10%
same,growth inhibition,[13]; at 100.0 µM,14%
same,growth inhibition,[14]; at 1.2 µM,0%
same,growth inhibition,[14]; at 3.7 µM,3%
same,growth inhibition,[14]; at 11.0 µM,9%
same,growth inhibition,[14]; at 33.0 µM,12%
same,growth inhibition,[14]; at 100.0 µM,16%
same,growth inhibition,[15]; [16],25%
same,growth inhibition,[15]; [17],81% (active)
same,growth inhibition,[15]; at 50.0 µM,27.6%
